# In PMC4336329 (PLoS ONE, 2015):
# Out of some 310,000 compounds screened, about 14,000 (4.5%) showed an effect of 50% or more. Effects have a minus sign here. For the sample, strong results were picked, then their nearest neighbours and some compounds at random.
# Target: human ether-à-go-go-related gene (hERG) potassium channel (human, UniProt Q12809)
# Assay: primary screen, population patch clamp on CHO cells stably expressing hERG; higher = less effect of the substance
# 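Also: peak tail current of the secondary pulse compared with the same well before compound.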
# human ether-à-go-go-related gene (hERG) potassium channel, sequence (Q12809 whole entry, looked up): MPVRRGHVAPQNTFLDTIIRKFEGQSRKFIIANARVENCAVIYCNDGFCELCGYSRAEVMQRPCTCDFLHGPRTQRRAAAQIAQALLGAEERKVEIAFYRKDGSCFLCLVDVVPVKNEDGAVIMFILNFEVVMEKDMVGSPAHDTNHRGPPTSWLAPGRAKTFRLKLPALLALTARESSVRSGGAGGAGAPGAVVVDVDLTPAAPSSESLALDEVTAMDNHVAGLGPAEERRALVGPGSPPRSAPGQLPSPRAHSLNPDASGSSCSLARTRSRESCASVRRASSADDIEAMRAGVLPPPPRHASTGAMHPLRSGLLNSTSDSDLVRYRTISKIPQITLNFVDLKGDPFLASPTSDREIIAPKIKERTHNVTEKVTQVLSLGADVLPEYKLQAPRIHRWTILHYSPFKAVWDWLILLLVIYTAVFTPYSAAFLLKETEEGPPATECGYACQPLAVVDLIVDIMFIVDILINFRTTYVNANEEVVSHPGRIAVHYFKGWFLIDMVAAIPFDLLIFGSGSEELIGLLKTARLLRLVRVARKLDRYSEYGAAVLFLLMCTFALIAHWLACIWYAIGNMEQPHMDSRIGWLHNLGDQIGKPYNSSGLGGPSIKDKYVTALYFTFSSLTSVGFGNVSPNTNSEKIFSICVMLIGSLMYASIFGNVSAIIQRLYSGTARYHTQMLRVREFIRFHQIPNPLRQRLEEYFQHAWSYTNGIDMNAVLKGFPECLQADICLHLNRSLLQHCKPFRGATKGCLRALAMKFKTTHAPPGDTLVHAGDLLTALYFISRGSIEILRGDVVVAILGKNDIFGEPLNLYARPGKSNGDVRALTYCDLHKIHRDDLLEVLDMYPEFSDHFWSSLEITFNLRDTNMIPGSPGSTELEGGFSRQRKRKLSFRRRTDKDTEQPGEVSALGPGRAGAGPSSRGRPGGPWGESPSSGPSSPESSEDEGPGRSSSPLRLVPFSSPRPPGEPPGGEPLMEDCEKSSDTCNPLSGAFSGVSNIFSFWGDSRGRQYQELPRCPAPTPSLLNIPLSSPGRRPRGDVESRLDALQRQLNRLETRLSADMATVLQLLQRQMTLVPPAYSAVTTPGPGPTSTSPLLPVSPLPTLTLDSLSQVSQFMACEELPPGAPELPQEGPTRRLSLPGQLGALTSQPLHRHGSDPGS
row,SMILES,"hERG current change (%, negative = inhibition) at 10uM"
1,O=c1c2ccccc2nnn1Cc1ccccc1,35.3%
2,COc1ccc(-n2cc(-c3ccc(OC(F)F)cc3)[n+]3c2CCCCC3)cc1.[Br-],-76.3%
3,CCc1ccc(C(=O)C(C)OC(=O)C2COc3ccccc3O2)cc1 (stereo not drawn),-18.9%
4,COc1cccc2cc(C(=O)N3CCN(C(=O)c4ccccc4)CC3)c(=O)oc12,7.71%
5,COc1cc(/C=C/c2nc(N)nc(-c3ccccc3O)n2)cc(OC)c1OC,-3.86%
6,O=C(CSc1nnnn1-c1ccccc1)NCC1(N2CCCCC2)CCCCC1,-62.3%
7,NC(=O)c1ccc(N=Cc2ccc([N+](=O)[O-])s2)cc1,8.6%
8,Cc1cccc(C)c1OCC(O)CNS(=O)(=O)c1ccccc1C(=O)N1CCCCC1 (stereo not drawn),-10.9%
9,COc1cc(CNC2CCCC2)c(Br)cc1OC1CCCC1.Cl,-45.9%
10,COc1ccc(NC(=S)N(CCCN2CCOCC2)Cc2cn(C)c3ccccc23)cc1,-16.8%
11,CC(C)c1nc2sc3c(SCC(N)=O)ncnc3c2c2c1CCC2,11.9%
12,O=C(OCc1ccc([N+](=O)[O-])cc1)c1cc([N+](=O)[O-])ccc1N1CCOCC1,-76.1%
13,CC(=O)NCc1ccc(S(=O)(=O)NC(C)CCc2ccccc2)cc1 (stereo not drawn),13.3%
14,CCOC(=O)CNC(=O)CSc1nc2cccnc2n1CC,-7.04%
15,COc1ccc(C(=O)NC(C)C2CC3CCC2C3)cc1 (stereo not drawn),2.42%
16,CCC(=O)Oc1ccc(C/C(=N\O)c2ccc(O)cc2O)o1,-8.07%
17,O=C(COc1ccc(S(=O)(=O)NC2CCCCC2)cc1)NC1CC1,3.4%
18,CCOC(=O)C1(CC2CC2)CCN(C(=O)c2ocnc2C)CC1,7.25%
19,Cc1cc(C)nc(Nc2cccc(Cl)c2)n1.Cl,21.8%
20,COC(=O)CCCC1=CC2=CC(=O)C(C)(OC(=O)c3cccs3)C(=O)C2=CN1CCCCO (stereo not drawn),3.74%
21,COc1cc(C)cc(CN2CCC(Cc3ccccc3)CC2)c1O,-52.2%
22,O=C(N/N=C/c1cc([N+](=O)[O-])ccc1O)Nc1ccccc1,18.2%
23,C#CCOCCOCCOCCNc1nc(N2CCN(C(=O)CCCCCCCCCCNC(=O)Cn3cc(CCCCCN)nn3)CC2)nc(N2CCN(C(=O)CCCCCCCCCCNC(=O)[C@@H](CCC(=O)O)n3cc(CCCCCN)nn3)CC2)n1,-5.58%
24,COCCn1c(N)c(N(Cc2ccccc2)C(=O)c2ccc(-c3ccc(Cl)cc3)o2)c(=O)[nH]c1=O,-45.5%
25,CCOC(=O)C1CCN(C(=O)c2cn(C)c(=O)c3cc(OC)c(OC)cc23)CC1,-11.3%
26,C/C=C/c1ccc(OCC(=O)N2CCc3cc(OC)c(OC)cc3C2)c(OC)c1,-12.4%

row,SMILES,"hERG current change (%, negative = inhibition) at 10uM"
1,O=S(=O)(Cc1cccc(F)c1)c1c[nH]c2ccccc12,8.65%
2,COc1ccccc1OCC(=O)Nc1c2c(nn1-c1ccccc1)CS(=O)(=O)C2,-8.22%
3,CCOc1cccc(CN(CC)CC2CCCN(CCc3cccc(OC)c3)C2)c1O (stereo not drawn),-66.7%
4,CCN(CC)C(CNC(=O)CSc1nnnn1-c1cccc(F)c1)c1ccco1 (stereo not drawn),-16.4%
5,Nc1nccnc1C(=O)OCC(=O)Nc1ccc2[nH]c(=O)[nH]c2c1,17%
6,S=C(Cc1ccc(Cl)cc1)N1CCOCC1,11.1%
7,COC(=O)c1cccc(NC(=O)CCNC(=O)c2ccc([N+](=O)[O-])cc2)c1,-48%
8,O=C(CN1CCN(C(=O)C2CCCO2)CC1)Nc1ccc(Cl)c(Cl)c1 (stereo not drawn),-22.5%
9,O=C(c1cccc(S(=O)(=O)N2CCCCC2)c1)N1CCN(c2ccccc2)CC1,-73.1%
10,Cc1cccc(OC(=O)c2sc3ncn(C)c(=O)c3c2C)c1,3.54%
11,Cc1c(O)ccc2c(CN3CCN(Cc4ccccc4)CC3)cc(=O)oc12,-61.9%
12,Oc1ccccc1CN1CCCC(N2CCc3ccccc3C2)C1 (stereo not drawn),-38.8%
13,COc1ccccc1CN(C)S(=O)(=O)c1cccs1,4.72%
14,CCOC(=O)c1c(CSc2cccs2)n(C)c2cc(Br)c(O)c(CN(C)C)c12.Cl,-68.3%
15,O=C(O)c1cc(-c2ccccc2)n(-c2ccc(Cl)cc2Cl)n1,21.5%
16,CN(CCOc1ccc(Cl)cc1)CC(O)c1ccccc1.O=C(O)C(=O)O (stereo not drawn),-60.4%
17,O=C(NCCc1ccc(Cl)cc1)c1nnc(Cc2ccc(Cl)cc2)o1,10.1%
18,CC(=O)N/C(=C/c1ccc2c(c1)OCO2)C(=O)O,-2.32%
19,Cn1c(=O)c([N+](=O)[O-])c(NCc2ccccc2)c2ccccc21,9.94%
20,Cc1nnc(N2C(=O)C(O)=C(C(=O)c3ccco3)C2c2cccc3ccccc23)s1 (stereo not drawn),-0.387%
21,CCCCn1c(N)c(N(CCC(C)C)C(=O)COC(=O)c2ccccc2)c(=O)[nH]c1=O,3.79%
22,Cc1ccc(-c2nc3c(c(SCC(=O)N4CCOCC4)n2)COC(C)(C)C3)cc1,3.09%
23,CC(C)(C)c1cc(C(c2cccnc2)N2CCN(CCO)CC2)cc(C(C)(C)C)c1O (stereo not drawn),-53.8%
24,CC1=C(C(=O)Nc2ccccc2)C(c2ccco2)C(C#N)=C(SCC(=O)Nc2cccc(C)c2C)N1 (stereo not drawn),17.9%
25,COc1ccccc1-c1nnc(SCc2nc3ccccc3s2)n1C,-17%
